About 83,000 compounds went through this panel and 20% of them were active in at least one assay; those are over-represented in the sample as a whole.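 Interpretation: 100, growth as untreated; towards 0, rising growth inhibition; 0, no net growth; 0 to -100, cell death. Compounds scoring below 10 were considered active.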 Values without a mark were called inactive. Activity calls are given as the source filed them.
tested on: NCI/ADR-RES ovarian; test: NCI-60 one-dose screen, 48 h (100 = growth as untreated, 0 = no growth, -100 = all killed); conditions: 10 µM

Compound | growth
COc1ccc(C(c2ccc(OCCN(C)C)cc2)c2cc3ccccc3c3ccccc23)cc1 (stereo unspecified) | 68.1%
O=C(N/N=C/c1ccc(Cl)cc1)c1ccccc1Nc1cccc(C(F)(F)F)c1 | 88.8%
CC(=O)O[C@@]12CO[C@@H]1C[C@H](O)[C@@]1(C)C(=O)[C@H](O)C3=C(C)[C@@H](OC(=O)[C@H](O)[C@@H](NC(=O)OC(C)(C)C)c4ccccc4)C[C@@](O)([C@@H](OC(=O)c4ccccc4)C12)C3(C)C (stereo partly specified) | -21.2% (active)
CS(=O)(=O)c1nccc(-c2c(-c3cccc(OCCc4ccccc4)c3)nc3sccn23)n1 | 99.9%
C(=N\Nc1ncnc2sc3c(c12)CCNC3)/c1cccc2ccccc12 | 75.4%
CNS(=O)(=O)Oc1ccc(-c2sc3cc(OS(=O)(=O)NC)ccc3c2C(=O)c2ccc(OCCN3CCCCC3)cc2)cc1 | 71.4%
CCCCC/C=C/C/C=C/CCCCCCCC1=NC(C)(C)CN1C(C)C | 37.1%
C#C[C@]1(O)CCC2C3CCc4cc(OC5CCCC5)ccc4C3CC[C@@]21C (stereo partly specified) | 87.6%
O=C(N/N=C/c1c(Cl)cccc1Cl)c1ccccc1Nc1cccc(C(F)(F)F)c1 | 100%
COc1cccc(-c2nc3sccn3c2-c2cccc(S(C)(=O)=O)c2)c1 | 92.5%
CC(=O)Nc1ccc(S(=O)(=O)c2ccnc3cc(Cl)ccc23)cc1 | 77.3%

From PubChem BioAssay (NCI)
